# Measurements as given in publication PMC7862700, “An all-to-all approach to the identification of sequence-specific readers for epigenetic DNA modifications on cytosine”.
# Experiments:
# Experiment in all cases: DAPPL (digital affinity profiling via proximity ligation, sequencing); 10 mM Tris-HCl pH 7.5, 50 mM NaCl, 1 mM DTT, 4% glycerol, room temperature, 30 min; GST-TFs on glutathione beads, 16-mer random dsDNA library, 0.1% formaldehyde crosslink after washing; high values mean tight binding
# [1] = target: T1, FEV (Homo sapiens, UniProt Q99581 1-238); details: protein: recombinant; tags: N-terminal GST; dsDNA, one strand shown
# T1 sequence: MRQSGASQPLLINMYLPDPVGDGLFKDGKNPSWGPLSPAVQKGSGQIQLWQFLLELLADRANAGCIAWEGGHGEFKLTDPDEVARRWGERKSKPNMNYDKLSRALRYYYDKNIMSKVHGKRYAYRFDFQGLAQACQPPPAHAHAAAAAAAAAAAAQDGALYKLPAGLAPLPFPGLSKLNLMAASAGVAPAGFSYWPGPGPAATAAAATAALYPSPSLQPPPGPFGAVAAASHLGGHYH
# In short: (§1)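 A tag-only sample was pooled with DNA-barcoded human transcription factors that had been expressed in yeast as GST fusions and captured on glutathione beads. The pools were incubated for 30 min at room temperature with 200 nmole of a random double-stranded 16-mer DNA library in Tris/NaCl/DTT/glycerol buffer, then washed, crosslinked with 0.1% formaldehyde, proximity-ligated (BsaI/T4 ligase, 1 h, 37 °C), PCR-amplified and sequenced on an Illumina NextSeq500. Binding signal is each hexamer's read frequency for a factor divided by its frequency for the tag-only sample.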
# [2] = target: ETV5 (Homo sapiens, UniProt P41161 1-510); details: protein: recombinant; tags: N-terminal GST; dsDNA, one strand shown
# Chain of ETV5 (P41161 whole entry): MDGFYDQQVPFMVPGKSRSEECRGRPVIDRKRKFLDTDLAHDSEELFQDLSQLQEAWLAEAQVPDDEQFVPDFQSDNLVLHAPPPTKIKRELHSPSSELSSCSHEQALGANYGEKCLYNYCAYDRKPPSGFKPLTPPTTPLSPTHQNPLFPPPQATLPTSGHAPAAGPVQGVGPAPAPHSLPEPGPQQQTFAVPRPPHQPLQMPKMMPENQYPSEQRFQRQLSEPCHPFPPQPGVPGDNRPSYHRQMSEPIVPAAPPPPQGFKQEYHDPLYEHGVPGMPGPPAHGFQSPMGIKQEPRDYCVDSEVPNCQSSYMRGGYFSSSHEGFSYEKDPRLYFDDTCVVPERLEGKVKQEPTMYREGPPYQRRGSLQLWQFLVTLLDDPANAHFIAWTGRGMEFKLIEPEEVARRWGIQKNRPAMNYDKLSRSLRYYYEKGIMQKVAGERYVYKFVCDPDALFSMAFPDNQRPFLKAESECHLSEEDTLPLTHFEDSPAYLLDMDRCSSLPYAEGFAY
# In short: as §1
# [3] = target: HSF1 (Homo sapiens, UniProt Q00613 1-529); details: protein: recombinant; tags: N-terminal GST; chain copies: 3; dsDNA, one strand shown
# Chain of HSF1 (Q00613 whole entry): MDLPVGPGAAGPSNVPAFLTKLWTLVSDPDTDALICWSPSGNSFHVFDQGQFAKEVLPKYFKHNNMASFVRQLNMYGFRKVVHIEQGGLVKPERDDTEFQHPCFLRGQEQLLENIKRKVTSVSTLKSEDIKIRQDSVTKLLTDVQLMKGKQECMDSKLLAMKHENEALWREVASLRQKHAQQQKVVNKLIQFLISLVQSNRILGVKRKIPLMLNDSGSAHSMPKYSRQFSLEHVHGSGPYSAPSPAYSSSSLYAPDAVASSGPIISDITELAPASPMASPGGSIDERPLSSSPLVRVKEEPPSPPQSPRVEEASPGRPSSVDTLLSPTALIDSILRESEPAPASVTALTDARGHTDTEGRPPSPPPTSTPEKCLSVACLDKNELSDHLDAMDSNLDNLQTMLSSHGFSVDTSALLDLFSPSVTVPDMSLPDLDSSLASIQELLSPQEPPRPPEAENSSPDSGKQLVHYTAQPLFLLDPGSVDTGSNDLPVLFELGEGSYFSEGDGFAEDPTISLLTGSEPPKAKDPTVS
# In short: as §1
# [4] = target: T2, SPIC (Homo sapiens, UniProt Q8N5J4 1-248); details: protein: recombinant; tags: N-terminal GST; dsDNA, one strand shown
# T2 sequence: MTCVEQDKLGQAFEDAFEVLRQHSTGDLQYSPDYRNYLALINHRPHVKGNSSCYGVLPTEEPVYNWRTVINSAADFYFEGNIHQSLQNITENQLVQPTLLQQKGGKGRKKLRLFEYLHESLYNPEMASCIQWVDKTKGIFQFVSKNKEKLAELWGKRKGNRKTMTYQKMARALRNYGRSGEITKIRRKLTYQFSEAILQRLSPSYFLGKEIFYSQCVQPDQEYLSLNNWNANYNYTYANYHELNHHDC
# In short: as §1
# [5] = target: ELF4 (Homo sapiens, UniProt Q99607 1-663); details: protein: recombinant; tags: N-terminal GST; dsDNA, one strand shown
# Chain of ELF4 (Q99607 whole entry): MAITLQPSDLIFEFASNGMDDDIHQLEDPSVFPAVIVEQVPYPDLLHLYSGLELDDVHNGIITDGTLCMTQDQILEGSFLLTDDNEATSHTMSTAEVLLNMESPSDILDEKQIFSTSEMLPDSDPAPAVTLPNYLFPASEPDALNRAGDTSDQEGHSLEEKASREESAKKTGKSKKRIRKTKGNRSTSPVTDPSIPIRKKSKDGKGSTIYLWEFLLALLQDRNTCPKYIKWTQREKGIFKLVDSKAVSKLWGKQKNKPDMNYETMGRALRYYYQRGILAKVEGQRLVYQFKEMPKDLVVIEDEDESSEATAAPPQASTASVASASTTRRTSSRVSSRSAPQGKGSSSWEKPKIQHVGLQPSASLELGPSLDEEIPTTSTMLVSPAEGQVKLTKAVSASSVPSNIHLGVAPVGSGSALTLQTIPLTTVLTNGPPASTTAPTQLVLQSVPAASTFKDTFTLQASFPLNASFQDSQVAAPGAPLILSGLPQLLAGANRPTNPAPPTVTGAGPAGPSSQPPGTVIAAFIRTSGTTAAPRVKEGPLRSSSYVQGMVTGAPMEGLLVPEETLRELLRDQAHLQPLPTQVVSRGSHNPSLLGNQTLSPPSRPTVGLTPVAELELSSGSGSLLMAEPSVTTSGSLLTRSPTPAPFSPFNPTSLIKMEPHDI
# In short: as §1
# [6] = target: T3, ELK4 (Homo sapiens, UniProt P28324-2 1-405); details: protein: recombinant; tags: N-terminal GST; dsDNA, one strand shown
# T3 sequence: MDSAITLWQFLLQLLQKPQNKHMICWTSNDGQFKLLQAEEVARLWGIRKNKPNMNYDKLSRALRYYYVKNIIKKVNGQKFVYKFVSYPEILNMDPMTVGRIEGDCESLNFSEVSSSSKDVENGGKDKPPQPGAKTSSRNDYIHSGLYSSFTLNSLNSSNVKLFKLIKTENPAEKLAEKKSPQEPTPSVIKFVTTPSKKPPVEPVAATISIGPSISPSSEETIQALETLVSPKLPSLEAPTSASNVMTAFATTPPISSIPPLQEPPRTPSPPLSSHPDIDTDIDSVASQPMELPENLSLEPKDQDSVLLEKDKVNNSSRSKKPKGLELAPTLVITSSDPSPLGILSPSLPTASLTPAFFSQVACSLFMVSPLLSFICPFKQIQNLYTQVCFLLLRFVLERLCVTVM
# In short: as §1
# [7] = target: T4, ETV2 (Homo sapiens, UniProt O00321 1-342); details: protein: recombinant; tags: N-terminal GST; dsDNA, one strand shown
# T4 sequence: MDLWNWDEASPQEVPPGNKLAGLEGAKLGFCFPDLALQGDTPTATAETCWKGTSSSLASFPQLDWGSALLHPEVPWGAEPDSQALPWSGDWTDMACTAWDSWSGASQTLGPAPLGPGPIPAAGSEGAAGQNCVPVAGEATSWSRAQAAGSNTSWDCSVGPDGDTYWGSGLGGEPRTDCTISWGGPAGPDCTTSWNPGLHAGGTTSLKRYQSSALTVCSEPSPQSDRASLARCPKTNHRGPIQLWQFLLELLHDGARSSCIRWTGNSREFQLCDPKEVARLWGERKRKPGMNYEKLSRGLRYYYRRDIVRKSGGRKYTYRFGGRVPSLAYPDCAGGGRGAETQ
# In short: as §1
# [8] = target: T5, ELF3 (Homo sapiens, UniProt P78545 1-371); details: protein: recombinant; tags: N-terminal GST; dsDNA, one strand shown
# T5 sequence: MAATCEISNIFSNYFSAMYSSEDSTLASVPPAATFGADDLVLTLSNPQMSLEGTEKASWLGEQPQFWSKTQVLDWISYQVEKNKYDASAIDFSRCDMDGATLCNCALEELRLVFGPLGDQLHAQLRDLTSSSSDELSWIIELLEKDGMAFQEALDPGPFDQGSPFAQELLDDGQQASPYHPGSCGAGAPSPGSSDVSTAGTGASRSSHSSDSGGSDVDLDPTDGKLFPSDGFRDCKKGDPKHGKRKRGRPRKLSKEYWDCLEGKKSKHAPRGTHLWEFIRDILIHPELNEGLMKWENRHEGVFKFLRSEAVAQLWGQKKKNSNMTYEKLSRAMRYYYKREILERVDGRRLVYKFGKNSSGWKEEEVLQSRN
# In short: as §1
# [9] = target: CRX (Homo sapiens, UniProt O43186 1-299); details: protein: recombinant; tags: N-terminal GST; dsDNA, one strand shown
# Chain of CRX (O43186 whole entry): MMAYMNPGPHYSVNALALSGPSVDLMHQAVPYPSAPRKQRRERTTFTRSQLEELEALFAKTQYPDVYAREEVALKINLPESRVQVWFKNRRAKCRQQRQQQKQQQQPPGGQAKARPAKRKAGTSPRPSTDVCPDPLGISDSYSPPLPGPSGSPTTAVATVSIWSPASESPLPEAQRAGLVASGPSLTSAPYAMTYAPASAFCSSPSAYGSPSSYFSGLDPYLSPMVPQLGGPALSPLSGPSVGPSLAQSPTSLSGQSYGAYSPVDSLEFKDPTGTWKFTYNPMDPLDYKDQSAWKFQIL
# In short: as §1
# [10] = target: ETV1 (Homo sapiens, UniProt P50549 1-477); details: protein: recombinant; tags: N-terminal GST; dsDNA, one strand shown
# Chain of ETV1 (P50549 whole entry): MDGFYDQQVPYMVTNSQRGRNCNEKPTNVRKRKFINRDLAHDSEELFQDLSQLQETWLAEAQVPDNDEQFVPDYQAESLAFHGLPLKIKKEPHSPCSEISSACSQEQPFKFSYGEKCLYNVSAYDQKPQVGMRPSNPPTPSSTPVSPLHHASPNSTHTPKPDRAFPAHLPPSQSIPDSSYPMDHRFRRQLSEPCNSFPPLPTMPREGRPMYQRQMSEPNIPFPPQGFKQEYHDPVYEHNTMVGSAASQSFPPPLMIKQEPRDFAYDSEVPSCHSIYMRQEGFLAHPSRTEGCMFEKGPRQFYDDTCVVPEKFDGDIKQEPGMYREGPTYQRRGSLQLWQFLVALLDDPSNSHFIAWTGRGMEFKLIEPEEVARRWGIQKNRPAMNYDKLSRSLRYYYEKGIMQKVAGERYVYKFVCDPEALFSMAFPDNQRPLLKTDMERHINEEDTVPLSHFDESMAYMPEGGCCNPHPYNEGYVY
# In short: as §1
sequence,measurement,setting,value
TTTGAT,binding signal,[1],"1.17 fold enrichment (6-mer frequency, TF over GST control)"
same,binding signal,[2],"1.23 fold enrichment (6-mer frequency, TF over GST control)"
same,binding signal,[3],"1.37 fold enrichment (6-mer frequency, TF over GST control)"
same,binding signal,[4],"1.26 fold enrichment (6-mer frequency, TF over GST control)"
same,binding signal,[5],"1.22 fold enrichment (6-mer frequency, TF over GST control)"
same,binding signal,[6],"1.2 fold enrichment (6-mer frequency, TF over GST control)"
same,binding signal,[7],"1.22 fold enrichment (6-mer frequency, TF over GST control)"
same,binding signal,[8],"1.18 fold enrichment (6-mer frequency, TF over GST control)"
same,binding signal,[9],"1.6 fold enrichment (6-mer frequency, TF over GST control)"
same,binding signal,[10],"1.25 fold enrichment (6-mer frequency, TF over GST control)"
